# Screens from PubChem.
# Shown are actives, neighbours in structure and some others; about 1.5% of the full set was active somewhere.
# USP1 inh – USP1/UAF1 (human) deubiquitinase inhibition; O94782; actives 0.23% (n = 390,000); recombinant USP1/UAF1, Ub-Rhodamine cleavage fluorescence; Potency, µM (doses to about 57.1 µM), for the others: at the top dose activity change, negative = inhibition, actives largely listed as inhibitors; AID 743255; also: potency is read from the fitted curve at half-maximal effect; nearly all actives have a fitted effect of over 60% in size
#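 1 nM enzyme complex + cpd, 15 min RT; start with Ub-Rho 150nM final; kinetic fluorescence ex 480/em 540, 6 reads q60 s. Buffer 50mM HEPES pH 7.8, 0.5mM EDTA, 0.1 mg/ml BSA, 1mM TCEP, 0.01% Tween-20.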
# GALK inh – inhibitors of human galactokinase; P51570; AID 1868; actives 0.007% (n = 270,000); Purified GALK, Kinase-Glo residual ATP luminescence; Potency, µM (highest dose often 57.5 µM), inactives show top-dose activity change, negative = inhibition, most hits filed as inhibitors; also: potency is read from the fitted curve at half-maximal effect
#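 Luminescence from leftover ATP (Ultra-Glo luciferase/luciferin) served as read-out after a 1 h room-temperature reaction of 5 nM GALK with 35 uM ATP and 100 uM galactose.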
# rTrxR1 inhibitor – blocks rat thioredoxin reductase 1 | recombinant rTrxR1, NADPH fluorescence consumption, selenite substrate | Potency, µM (top dose mostly 114 µM), inactives show at the top dose activity change, negative = inhibition, usual class: inhibitors | actives 1% (n = 390,000) | AID 588453; also: potency is read from the fitted curve at half-maximal effect; nearly all actives have a fitted effect of over 65% in size
# Target sequence (O89049 whole entry, looked up): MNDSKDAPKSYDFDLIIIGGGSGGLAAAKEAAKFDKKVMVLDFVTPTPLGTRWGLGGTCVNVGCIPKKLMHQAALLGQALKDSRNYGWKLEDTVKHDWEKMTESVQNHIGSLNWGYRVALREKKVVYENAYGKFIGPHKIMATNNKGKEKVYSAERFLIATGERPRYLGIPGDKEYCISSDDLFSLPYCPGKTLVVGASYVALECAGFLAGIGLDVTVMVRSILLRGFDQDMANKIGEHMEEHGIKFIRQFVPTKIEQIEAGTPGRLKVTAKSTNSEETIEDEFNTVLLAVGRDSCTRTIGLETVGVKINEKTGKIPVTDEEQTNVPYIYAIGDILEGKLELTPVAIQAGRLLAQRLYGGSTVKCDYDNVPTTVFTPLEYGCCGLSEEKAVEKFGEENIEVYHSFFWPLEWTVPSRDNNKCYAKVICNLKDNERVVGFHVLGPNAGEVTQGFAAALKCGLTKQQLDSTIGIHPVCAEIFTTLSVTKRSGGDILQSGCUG
#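 Rat TrxR1 (90 nM in the dispensed reagent) was pre-reduced with 400 uM NADPH for 5 min at room temperature, then incubated with compound for 15 min. After 400 uM selenite was added, NADPH fluorescence (Ex 340/Em 450 nm) was followed for 8 min.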
# TrxR1 substrate – substrates of rat thioredoxin reductase 1 | O89049 | purified TrxR1 substrate turnover, NADPH consumption readout | Potency, µM (top dose mostly 114 µM), inactives show at the top dose activity change, negative = substrate turnover | actives 0.01% (n = 390,000); also: potency is read from the fitted curve at half-maximal effect; nearly all actives have a fitted effect of over 50% in size
#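 Rat TrxR1, dispensed at 90 nM, was prereduced with 400 uM NADPH (final) for 5 min at ~22 deg C, then incubated with compound 15 min before 400 uM selenite. A first-read NADPH fluorescence drop versus no-compound background flagged substrates.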
# FBPA coupling cs – counter-screen for Giardia aldolase inhibitors: coupling enzyme system; coupling enzyme system counterscreen, AmpLite Red fluorescence; activity change, negative = inhibition, % at 58.2 µM, hits read low; actives 0.67% (n = 290,000); AID 2472; in the data active = activity change below about -30%
#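 Coupling enzymes only (glyceraldehyde-3-phosphate) + compound, at 57.5 uM final, 10 min RT; add substrate/coupling/AmpLite Red mix, 20 min RT; fluorescence ex 525/em 598 nm. Actives flag coupling-system interference.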
# Starred values were filed as active, the others as inactive; ? = inconclusive; . = no result given; ! = a repeat was not active; [ ] = remark or other dose. Unless noted, calls follow the shape of the dose curve; as a rule, active = well fitted curve in the direction sought with a large enough effect; inconclusive = small, poorly fitted or top-dose-only effect, or another doubt; inactive = no such curve, though single readings can be large; an effect the other way counts as inactive or inconclusive. % is scaled to controls: 0 for no effect and ±100 for the full control effect.
SMILES,USP1 inh,GALK inh,rTrxR1 inhibitor,TrxR1 substrate,FBPA coupling cs
O=C(CC(=O)Nc1ccccc1F)Nc1ccccc1F,-9%,2%,89µM*,2%,7
NC(=S)Nc1cccc2cnccc12,-10%,1%,-14%,-8%,1
Cc1cc([N+](C)(C)C)cc(C)c1/C=C/c1ccnc2ccccc12,.,.,-21%,-3%,.
Cc1cc(=O)cc2oc3cc(N)c(-c4c(C)cc(O)cc4O)c(C)c3nc1-2,.,.,.,.,-30*
C=C(C)C1CCC(C)C(OC(C)=O)C1 (stereo not given),.,.,.,.,-1
COc1ccc(-c2nn3c(-c4cc(-c5ccccc5)n[nH]4)nnc3s2)cc1,.,.,10%[0.0914 µM],8%[0.0914 µM],.
CCOC(=O)c1ccc(NC(=O)CC2Sc3ncnn3C2=O)cc1 (stereo not given),-1%,-2%,1.8µM*,11%,-7
COc1cc2c(cc1OC)CN(Cc1nc3ccsc3c(=O)[nH]1)CC2,-4%,0%,-13%,9%,-43*
COc1ccccc1OCc1nc(C#N)c(NCc2ccc(C)cc2)o1,-29%,.,-27%,-17%,.
COc1cc2c(NC3CCN(C)CC3)nc(N3CCCN(C)CC3)nc2cc1OCCCN1CCCCC1,.,.,-9%,61%,.
CCNc1nc(NCC)nc(-n2cc(C(=O)c3cc(Cl)ccc3O)cn2)n1,.,.,11%,3%,.
CN(C)c1ccc(N=Cc2cccc3ccccc23)cc1,.,.,?,-11%,.
COC(=O)CN1C(=O)C2(C(C#N)=C(N)Oc3n[nH]c(-c4cccs4)c32)c2ccccc21 (stereo not given),5%,2%,?,-5%,-25
C[C@@H]1[C@H](c2ccccc2)OCCS(=O)(=O)N1Cc1ccc(Cl)cc1,.,.,25%,4%,.
COc1ccc2c(c1)CC/C(=C\Nc1ccc3c(c1)OCO3)C2=O,?,-1%,-32%,-1%,-49*
COc1ccc(NC(=S)N/C(=N/S(=O)(=O)c2ccc(C)cc2)c2ccccc2)cc1,-17%,-2%,22µM*,-2%,2
O=C(/C=C/c1ccco1)N(Cc1ccc(F)cc1)C1CCS(=O)(=O)C1 (stereo not given),-11%,4%,45µM*,-6%,8
Cc1ccc2nc(N(CCCN(C)C)C(=O)c3ccc(S(=O)(=O)N(C)C)cc3)sc2c1,-18%,0%,4%,3%,5
Cc1ccc(C)c(-n2c3nc(=O)[nH]c(=O)c-3cc3cc([N+](=O)[O-])ccc32)c1,?,-6%,?,-20%,-47*
Oc1ccc2ccccc2c1C=NCc1ccccc1,-13%,0%,1%,-7%,-32*
O=C1NC(=S)S/C1=C/c1ccc(N2CCOCC2)o1,?,2%,13µM*,-15%,-51*
N#Cc1nc(-c2ccccc2)cc(-c2ccccc2)n1,.,.,8%,6%,.
COc1ccc(CNC(=O)COC(=O)c2cc(-c3ccco3)nc3ccccc23)cc1,.,1%,.,.,-2
Cc1cccc(C(=O)NC2CCN(C(=O)NCc3ccccc3)CC2)c1,-5%,-3%,25µM*,1%[57.1 µM],1
Cc1ccc(NC(=O)c2cc3c([nH]c2=O)CC(C)(C)CC3=O)cc1,.,.,37%[0.0914 µM],3%,.
SMILES,USP1 inh,GALK inh,rTrxR1 inhibitor,TrxR1 substrate,FBPA coupling cs
N#Cc1ccc2ccn(CC(=O)N3CCCc4ccccc43)c2c1,0%,0%,29%[57.1 µM],14%,-39*
BrC(=C\c1ccccc1)/C=N/Nc1ccc2nncn2n1,?,.,18µM*,-10%,-1
Clc1ccc(/C=C/c2ccncc2)cc1Cl,.,.,?,1%,.
COc1ccc(Nc2c3c(nc4ccc(NC(=O)/C=C/c5cccc(OC)c5OC)cc24)CCCC3)cc1OC,-17%,.,13%,-5%,.
CC[N+]1(CC(=O)c2cccs2)CCCCC1,.,.,-15%,11%[0.0914 µM],.
COc1ccc2[nH]cc(C(=O)CN3CCN(C(=O)c4ccco4)CC3)c2c1,7%,-2%,-35%,-9%,2
CC[C@H](C)[C@H](N)C(=O)N[C@@H](CC(N)=O)C(=O)N1CCC[C@H]1C(=O)N[C@H](C(=O)N[C@@H](Cc1ccc(O)cc1)C(=O)N[C@@H](CCCN=C(N)N)C(=O)N[C@@H](CC(C)C)C(=O)N[C@@H](CCCN=C(N)N)C(=O)N[C@@H](Cc1ccc(O)cc1)C(N)=O)[C@@H](C)CC,.,.,.,.,-1
O=C(CCc1nc2ccccc2[nH]1)N1CCN(C(=O)c2ccco2)CC1,-15%,.,8%[57.1 µM],-7%[57.1 µM],-1
Cc1ccc(-c2csc(NC(=O)C3CC(=O)N(c4ccc5c(c4)OCCO5)C3)n2)o1 (stereo not given),.,.,?,-3%,.
C[n+]1c(-c2ccccc2)cc2c(=Cc3ccccc3)c3ccccc3n21,4µM*,.,0%[11.4 µM],6%[11.4 µM],.
CC[C@H](C)[C@H](NC(=O)CNC(=O)[C@@H](NC(=O)[C@@H](NC(=O)[C@H](Cc1ccc(O)cc1)NC(=O)[C@H](CC(C)C)NC(=O)[C@H](C)NC(=O)[C@H](CCC(N)=O)NC(=O)CNC(=O)[C@@H]1CCCN1C(=O)CNC(=O)[C@H](Cc1ccccc1)NC(=O)[C@H](Cc1cnc[nH]1)NC(=O)[C@@H](NC(=O)CNC(=O)[C@H](CCCNC(=N)N)NC(=O)[C@H](CCCNC(=N)N)NC(=O)[C@@H](NC(=O)[C@H](CC(N)=O)NC(=O)[C@@H](N)CS)[C@@H](C)O)[C@@H](C)CC)[C@@H](C)O)[C@@H](C)O)C(=O)O,.,.,.,.,1
O=C(/C=C/c1ccco1)Nc1ccc(C(=O)N2CCOCC2)cc1,-3%,3%,40µM*,-10%,2
CC(=O)OCC1OC(C#Cc2ccc(C)cc2C)C=CC1OC(C)=O (stereo not given),.,.,.,.,-1
CSc1cccc(NC(=O)/C=C/c2ccco2)c1,-23%,3%,14µM*,-9%[57.1 µM],-6
NC(=O)c1ccc(-c2ccc(Br)cc2)o1,-1%,-1%,-18%,24%,4
CN(C)c1ccc(/C=C(\C#N)C(=O)Nc2nc3c(s2)CCN(Cc2ccccc2)C3)cc1,4.5µM*,3%,-5%,-5%,0
NC1=NC(=O)/C(=C\c2ccc(-c3ccccc3[N+](=O)[O-])o2)S1,.,.,?,-7%,.
C/C(Cn1nnc([N+](=O)[O-])n1)=N\NC(=O)c1ccccc1,4%,-2%,?,-7%,-40*
O=C1C(C2=C(O)c3ccccc3C2=O)=Nc2ccccc21,14µM*,?,14µM*,35µM*,-16
Cc1ccc(C)c(S(=O)(=O)/N=C2\C=C(NS(=O)(=O)c3ccccc3)C(=O)c3ccccc32)c1,16µM*,-3%,-13%,-10%,-50*
O=C(COc1ccccc1C(=O)Nc1ccccc1)Nc1ccc(-c2ccccc2)cc1,.,.,20%,9%,.
CCCNC(=O)C/C(C)=N/NC(=O)C(=O)Nc1ccccn1,-11%,11%,63µM*,2%,2
CN1CC2(Cc3cc([N+](=O)[O-])ccc31)C(=O)OC(C)(C)OC2=O,.,.,-7%,-8%,.
COc1ccc(NC(=O)C2=NN(C3CCS(=O)(=O)C3)C(=O)CC2)cc1S(N)(=O)=O (stereo not given),-22%,.,11%[57.1 µM],-11%,.
NC1(C(=O)O)CCCCC1,.,.,5%[57.1 µM],2%[57.1 µM],.
NC(=S)N=Nc1c(O)cc(O)c2[nH]c(=O)ccc12,18µM*,.,?,-21%,.
O=C1CSc2ccc(S(=O)(=O)CCC(=O)NC3CCCCC3)cc2N1,-19%,1%,14µM*,3%,.
O=C(/C=C/c1ccco1)N(Cc1cccc(Cl)c1)C1CCS(=O)(=O)C1 (stereo not given),-8%,0%,8.9µM*,7%[57.1 µM],2
CC1CCN(c2cc(N(C)CCO)c([N+](=O)[O-])c3nonc23)CC1,-19%,-1%,45µM*,-14%,-6
CC(C)(C)C(=O)[C@@H]1[C@@H]2C(=O)N(C3CCCCC3)C(=O)[C@@H]2[C@H]2c3ccccc3C=CN12,25µM*,0%,5%,6%,-24
